Data published in PubChem BioAssay (NCATS).
Several values for one entry are separate records, joined by “and”; a condition that tells them apart may be missing. Equal values may be shown once. Records with an inconclusive call do not appear. A structure can be active in one record and inactive in another. Activity calls are given as the source filed them. Unless noted, calls follow the shape of the dose curve; as a rule, active = well fitted curve in the direction sought with a large enough effect; inconclusive = small, poorly fitted or top-dose-only effect, or another doubt; inactive = no such curve, though single readings can be large; an effect the other way counts as inactive or inconclusive.

Columns and labels:
[1] = qHTS assay for measurement of the activity of small molecule inhibitors on Zika virus induced Caspase-3 activity in human iPSC derived neural progenitor cells (hNPCs) (AID 1224857); settings: hNPCs ZIKV-induced caspase-3/7, Caspase-Glo luminescence, 6 h; series mostly up to 45.7 µM; also: nearly all actives have a fitted effect of over 65% in size
How it was run: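 Cells were plated at 350 per well and grown 16 to 20 hours. Compound pretreatment lasted one hour, after which ZIKV (2 FFU/cell) was added for 6 hours. Percent inhibition was normalized between uninfected and infected controls.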

[2] = qHTS assay for measurement of the activity of small molecule inhibitors on Zika virus induced Caspase-3 activity in human astrocytoma cells (AID 1224859); settings: SNB-19 ZIKV-induced caspase-3/7, luminescence, 6 h; series mostly up to 45.7 µM
How it was run: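 Percent inhibition of virus-induced caspase-3/7 signal is calculated against uninfected and ZIKV-infected control cells. Cells are SNB-19, infected at 2 FFU/cell for 6 h after 1 h compound exposure.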

[3] = qHTS assay to identify small molecule inhibitors of chordoma cells - UCH-1 (AID 1259355); settings: UCH-1 chordoma viability, CellTiter-Glo, 48 h, combination; series mostly up to 46.1 µM; also: nearly all actives have a fitted effect of over 55% in size; also: potency is read from the fitted curve at half-maximal effect
How it was run: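 Seed 800 cells per well; incubate overnight at 37 C, 5% CO2. Add test compounds (15 concentrations), then the auranofin–topoisomerase-agent combination. Incubate 48hr, add CellTiter-Glo, wait 30min, read luminescence.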

[4] = qHTS assay to identify small molecule inhibitors of chordoma cells - UCH-2 (AID 1259356); settings: UCH-2 chordoma viability, CellTiter-Glo ATP luminescence, 48 h; series mostly up to 46.1 µM
[5] = P-glycoprotein substrates identified in KB-8-5-11 adenocarcinoma cell line, qHTS therapeutic library screen (AID 1346987); settings: KB-8-5-11 (P-gp overexpressing) viability, CellTiter-Glo, 72 h; series mostly up to 44.5 µM; also: nearly all actives have a fitted effect of over 65% in size; also: potency is read from the fitted curve at half-maximal effect
How it was run: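 KB-8-5-11: colchicine-selected sub-line of KB-3-1 over-expressing P-gp; assay medium lacked colchicine. 72 h drug exposure at 37 degree C, CellTiter-Glo.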

[6] = target: Atrial natriuretic peptide receptor 1 (Homo sapiens) (UniProt P16066); assay: Natriuretic polypeptide receptor (hNpr1) antagonism - Pilot screen (AID 1347049; calls by dose curve;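 also: agonist-evoked cGMP luminescence read 20 min after hNppA addition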); settings: hNpr1 cells, antagonist mode cGMP read-out; series mostly up to 57.5 µM
How it was run: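 Readout is cGMP-driven firefly luciferase luminescence in HEK293 cells carrying hNpr1 and a PDE5-domain GloSensor, read before and 20 min after 0.1 nM hNppA stimulation. Cells had 2% substrate reagent for 2 h and test compound for 30 min.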

Measured: Potency

Atrial natriuretic peptide receptor 1 (Homo sapiens), sequence (P16066 whole entry, looked up): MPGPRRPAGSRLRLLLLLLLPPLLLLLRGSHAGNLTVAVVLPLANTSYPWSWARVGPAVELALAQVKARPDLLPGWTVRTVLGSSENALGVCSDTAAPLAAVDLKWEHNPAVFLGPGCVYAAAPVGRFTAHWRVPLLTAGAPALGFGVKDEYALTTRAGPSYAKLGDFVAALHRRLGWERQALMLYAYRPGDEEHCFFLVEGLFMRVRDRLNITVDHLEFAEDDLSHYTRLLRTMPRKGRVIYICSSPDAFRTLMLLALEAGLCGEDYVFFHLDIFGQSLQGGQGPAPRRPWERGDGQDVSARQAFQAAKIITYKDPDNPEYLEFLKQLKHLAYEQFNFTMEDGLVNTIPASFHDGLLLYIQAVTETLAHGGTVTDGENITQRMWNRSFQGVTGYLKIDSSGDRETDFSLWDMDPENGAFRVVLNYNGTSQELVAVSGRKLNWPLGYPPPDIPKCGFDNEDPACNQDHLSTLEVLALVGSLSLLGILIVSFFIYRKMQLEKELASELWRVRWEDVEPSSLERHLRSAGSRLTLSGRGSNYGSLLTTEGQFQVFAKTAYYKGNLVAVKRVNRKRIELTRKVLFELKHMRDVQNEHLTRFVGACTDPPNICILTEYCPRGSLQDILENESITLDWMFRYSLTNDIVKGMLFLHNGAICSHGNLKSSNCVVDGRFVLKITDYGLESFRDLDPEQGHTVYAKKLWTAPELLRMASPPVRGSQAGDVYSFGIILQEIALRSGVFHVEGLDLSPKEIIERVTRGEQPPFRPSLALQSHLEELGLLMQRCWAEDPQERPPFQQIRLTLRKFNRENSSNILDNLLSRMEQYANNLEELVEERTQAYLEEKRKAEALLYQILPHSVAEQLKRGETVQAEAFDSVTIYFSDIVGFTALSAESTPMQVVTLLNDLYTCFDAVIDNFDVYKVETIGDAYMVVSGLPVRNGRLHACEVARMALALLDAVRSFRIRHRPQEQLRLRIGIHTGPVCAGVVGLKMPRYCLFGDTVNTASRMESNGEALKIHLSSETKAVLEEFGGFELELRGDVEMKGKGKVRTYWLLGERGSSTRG

FC(F)(F)c1cccc(C2=CCN(CCc3ccc4ccccc4c3)CC2)c1
inactive: [1] | [2] | [3] | [4] | [5]

O=c1oc2ccccc2c(O)c1C(CC(O)c1ccc(-c2ccc(Br)cc2)cc1)c1ccccc1 (centres undefined)
inactive: [1] | [2] | [3] | [4] | [5]

CCOP(=S)(OCC)Oc1cc(C)nc(C(C)C)n1
inactive: [1] | [2] | [3] | [4] | [5]

CC(=O)[C@H]1CC[C@H]2[C@@H]3CC[C@H]4C[C@](C)(O)CC[C@]4(C)[C@H]3CC[C@]12C
inactive: [1] | [2] | [3] | [4] | [5]

CC(=O)[C@H]1CC[C@H]2[C@@H]3CC[C@H]4C[C@H](O)CC[C@]4(C)[C@H]3C(=O)C[C@]12C
inactive: [1] | [2] | [3] | [4] | [6]

CC[N+](CC)(CC)CC
inactive: [1] | [2] | [3] | [4] | [5]

CC(CCc1ccccc1)NC(C)C(O)c1ccc(O)cc1 (centres undefined)
inactive: [1] | [2] | [4] | [6]

CCN(CC)CCOC(=O)C(O)(c1ccccc1)c1ccccc1
inactive: [1] | [2] | [3] | [4] | [5]

CC(C)(C)CC(C)(C)c1ccc(O)cc1
inactive: [1] | [2] | [3] | [4] | [5]

Oc1cc(Cl)ccc1Oc1ccc(Cl)cc1Cl
inactive: [1] | [2] | [4]
inactive and 31.6 µM (active): [5]

c1ccc2c(c1)OCC(C1=NCCN1)O2 (centres undefined)
active: [3] 31.6 µM
inactive: [1] | [2] | [5]

O=C1NCN(c2ccccc2)C12CCN(CC1COc3ccccc3O1)CC2 (centres undefined)
inactive: [1] | [2] | [3] | [4] | [6]

NN=C(N)N
inactive: [1] | [2] | [3] | [4] | [6]

CN1C[C@H](CNC(=O)OCc2ccccc2)C[C@@H]2c3cccc4c3c(cn4C)C[C@H]21
inactive: [1] | [2] | [3] | [4] | [6]

Clc1cccc(N2CCNCC2)c1
inactive: [1] | [2] | [3] | [4] | [5]

Clc1ccc(CCC(Cn2ccnc2)Sc2c(Cl)cccc2Cl)cc1 (centres undefined)
inactive: [1] | [2] | [3] | [4]

Oc1ccc(Cl)cc1Cc1ccccc1
inactive: [1] | [2] | [3] | [4] | [5]

Cc1ccc(S(=O)(=O)N[C@@H](CCCCN)C(=O)CCl)cc1
inactive: [1] | [2] | [3] | [4] | [6]

CCCC1CCCCN1 (centres undefined)
inactive: [1] | [2] | [3] | [4] | [5]

c1ccc(C2CC2)c(OCC2=NCCN2)c1
inactive: [1] | [2] | [3] | [4] | [5] | [6]

Nc1ccncc1
inactive: [1] | [2] | [3] | [4] | [6]

Oc1ccccc1-c1ccccc1
inactive: [1] | [2] | [3] | [4] | [5]

COc1ccccc1N1CCNCC1
inactive: [1] | [2] | [3] | [4] | [5] | [6]

CC(C)NCC(O)c1ccccc1Cl (centres undefined)
inactive: [1] | [2] | [3] | [4] | [5]

N#CC(C#N)=Cc1ccc(O)c(O)c1
inactive: [1] | [2] | [3] | [4] | [5] | [6]

CCC1(C2=NCCN2)Cc2ccccc2O1 (centres undefined)
inactive: [1] | [2] | [3] | [4] | [6]
